The source made the active and inactive calls.

The nature of test [1]: binders of probe aFSTL3 on microarray, primary screen, stem cell growth factor project, biochemical, small-molecule microarray, fluorescence 635/667 (AID 1064).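 Note: measures binding of the biotinylated anti-FSTL3 antibody to printed compounds.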 As to conditions: higher = more signal.
Test [2] in a line: binders from COS7 lysate, DM2A8 probe, primary screen, torsin A project, cell lysate, small-molecule microarray, fluorescence 635/667 (AID 1065). As to conditions: higher = more signal, COS7 lysate expressing mutant human TOR1A.
Test [3] is described as follows: binders of probe aFGF2 on microarray, primary screen, stem cell growth factor project, biochemical, small-molecule microarray, fluorescence 635/667 (AID 1067).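 Note: measures binding of biotinylated aFGF2 protein to printed compounds on slides; z-score merges feature fluorescence and signal-to-noise across triplicate slides.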 As to conditions: higher = more signal.
A short description of test [4]: binders of probe aFGF10 on microarray, primary screen, stem cell growth factor project, biochemical, small-molecule microarray, fluorescence 635/667 (AID 1071).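 Note: score merges 667 nm spot intensity and signal to noise from triplicate slides.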 As to conditions: higher = more signal.
The target of test [5] is Neurogenic locus notch homolog protein 2 (Homo sapiens) (UniProt Q04721). Put plainly: Notch2 binders on small-molecule microarrays, primary screen, biochemical, small-molecule microarray, 635 nm fluorescence, stem cell growth factors (AID 1073). As to conditions: Notch2 binding, higher = more signal.
The target in test [6] is Pro-neuregulin-1, membrane-bound isoform (Homo sapiens) (UniProt Q02297). The test can be described thus: NRG1 binders on small-molecule microarrays, primary screen, psychiatric disease protein project, biochemical, small-molecule microarray, fluorescence 635/667 (AID 1075).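 Note: score combines 667 nm spot fluorescence with signal to noise.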 As to conditions: NRG1 binding, 635 nm fluorescence, higher = more signal.
For test [7], the system named is Neuregulin-1 EGF-like domain. The test can be described thus: binders of neuregulin-1 EGF-like domain, primary screen, biochemical, small-molecule microarray, 635 nm fluorescence (AID 1081).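 Note: binding of the protein to compounds printed on small-molecule microarray slides.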 As to conditions: small-molecule microarray binding, higher = more signal.
Test [8] is described as follows: FRG1 promoter luciferase signal modulators, primary screen, FRG1 inhibition for FSHD, cell-based, C2C12 myotubes, firefly/Renilla luciferase, luminescence (AID 1084). As to conditions: higher = more signal, called active from +8 up or from −8 down.
Test [9] is described as follows: binders of probe aFST on microarray, primary screen, stem cell growth factor project, biochemical, small-molecule microarray, fluorescence 635/667 (AID 1086).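 Note: score merges 667 nm fluorescence with signal-to-noise of each printed compound spot.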 As to conditions: higher = more signal.
The nature of test [10]: binders of probe aHhip on microarray, primary screen, stem cell growth factor project, biochemical, small-molecule microarray, fluorescence 635/667 (AID 1087).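 Note: score merges spot fluorescence at 667nm with spot signal to noise ratio.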 As to conditions: higher = more signal.

Pro-neuregulin-1, membrane-bound isoform (Homo sapiens), sequence (Q02297 whole entry, looked up, the tested form may be a part, canonical isoform): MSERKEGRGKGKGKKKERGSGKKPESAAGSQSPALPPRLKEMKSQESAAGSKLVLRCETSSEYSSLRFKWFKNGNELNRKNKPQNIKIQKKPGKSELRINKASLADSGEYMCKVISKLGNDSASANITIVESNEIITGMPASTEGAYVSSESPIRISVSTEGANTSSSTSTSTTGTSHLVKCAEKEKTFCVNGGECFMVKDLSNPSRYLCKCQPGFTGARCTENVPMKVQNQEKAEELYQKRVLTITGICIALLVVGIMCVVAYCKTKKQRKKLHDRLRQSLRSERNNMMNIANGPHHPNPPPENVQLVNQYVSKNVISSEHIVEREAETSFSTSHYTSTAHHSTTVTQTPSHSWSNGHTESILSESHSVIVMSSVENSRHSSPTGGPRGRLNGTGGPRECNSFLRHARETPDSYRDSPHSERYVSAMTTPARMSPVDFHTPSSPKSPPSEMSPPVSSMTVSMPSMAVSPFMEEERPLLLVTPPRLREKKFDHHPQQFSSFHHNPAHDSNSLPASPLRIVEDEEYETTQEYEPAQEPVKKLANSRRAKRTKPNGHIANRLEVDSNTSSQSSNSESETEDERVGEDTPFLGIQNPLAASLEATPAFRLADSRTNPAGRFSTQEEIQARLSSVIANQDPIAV
Neurogenic locus notch homolog protein 2 (Homo sapiens), sequence (Q04721 whole entry, looked up, canonical isoform): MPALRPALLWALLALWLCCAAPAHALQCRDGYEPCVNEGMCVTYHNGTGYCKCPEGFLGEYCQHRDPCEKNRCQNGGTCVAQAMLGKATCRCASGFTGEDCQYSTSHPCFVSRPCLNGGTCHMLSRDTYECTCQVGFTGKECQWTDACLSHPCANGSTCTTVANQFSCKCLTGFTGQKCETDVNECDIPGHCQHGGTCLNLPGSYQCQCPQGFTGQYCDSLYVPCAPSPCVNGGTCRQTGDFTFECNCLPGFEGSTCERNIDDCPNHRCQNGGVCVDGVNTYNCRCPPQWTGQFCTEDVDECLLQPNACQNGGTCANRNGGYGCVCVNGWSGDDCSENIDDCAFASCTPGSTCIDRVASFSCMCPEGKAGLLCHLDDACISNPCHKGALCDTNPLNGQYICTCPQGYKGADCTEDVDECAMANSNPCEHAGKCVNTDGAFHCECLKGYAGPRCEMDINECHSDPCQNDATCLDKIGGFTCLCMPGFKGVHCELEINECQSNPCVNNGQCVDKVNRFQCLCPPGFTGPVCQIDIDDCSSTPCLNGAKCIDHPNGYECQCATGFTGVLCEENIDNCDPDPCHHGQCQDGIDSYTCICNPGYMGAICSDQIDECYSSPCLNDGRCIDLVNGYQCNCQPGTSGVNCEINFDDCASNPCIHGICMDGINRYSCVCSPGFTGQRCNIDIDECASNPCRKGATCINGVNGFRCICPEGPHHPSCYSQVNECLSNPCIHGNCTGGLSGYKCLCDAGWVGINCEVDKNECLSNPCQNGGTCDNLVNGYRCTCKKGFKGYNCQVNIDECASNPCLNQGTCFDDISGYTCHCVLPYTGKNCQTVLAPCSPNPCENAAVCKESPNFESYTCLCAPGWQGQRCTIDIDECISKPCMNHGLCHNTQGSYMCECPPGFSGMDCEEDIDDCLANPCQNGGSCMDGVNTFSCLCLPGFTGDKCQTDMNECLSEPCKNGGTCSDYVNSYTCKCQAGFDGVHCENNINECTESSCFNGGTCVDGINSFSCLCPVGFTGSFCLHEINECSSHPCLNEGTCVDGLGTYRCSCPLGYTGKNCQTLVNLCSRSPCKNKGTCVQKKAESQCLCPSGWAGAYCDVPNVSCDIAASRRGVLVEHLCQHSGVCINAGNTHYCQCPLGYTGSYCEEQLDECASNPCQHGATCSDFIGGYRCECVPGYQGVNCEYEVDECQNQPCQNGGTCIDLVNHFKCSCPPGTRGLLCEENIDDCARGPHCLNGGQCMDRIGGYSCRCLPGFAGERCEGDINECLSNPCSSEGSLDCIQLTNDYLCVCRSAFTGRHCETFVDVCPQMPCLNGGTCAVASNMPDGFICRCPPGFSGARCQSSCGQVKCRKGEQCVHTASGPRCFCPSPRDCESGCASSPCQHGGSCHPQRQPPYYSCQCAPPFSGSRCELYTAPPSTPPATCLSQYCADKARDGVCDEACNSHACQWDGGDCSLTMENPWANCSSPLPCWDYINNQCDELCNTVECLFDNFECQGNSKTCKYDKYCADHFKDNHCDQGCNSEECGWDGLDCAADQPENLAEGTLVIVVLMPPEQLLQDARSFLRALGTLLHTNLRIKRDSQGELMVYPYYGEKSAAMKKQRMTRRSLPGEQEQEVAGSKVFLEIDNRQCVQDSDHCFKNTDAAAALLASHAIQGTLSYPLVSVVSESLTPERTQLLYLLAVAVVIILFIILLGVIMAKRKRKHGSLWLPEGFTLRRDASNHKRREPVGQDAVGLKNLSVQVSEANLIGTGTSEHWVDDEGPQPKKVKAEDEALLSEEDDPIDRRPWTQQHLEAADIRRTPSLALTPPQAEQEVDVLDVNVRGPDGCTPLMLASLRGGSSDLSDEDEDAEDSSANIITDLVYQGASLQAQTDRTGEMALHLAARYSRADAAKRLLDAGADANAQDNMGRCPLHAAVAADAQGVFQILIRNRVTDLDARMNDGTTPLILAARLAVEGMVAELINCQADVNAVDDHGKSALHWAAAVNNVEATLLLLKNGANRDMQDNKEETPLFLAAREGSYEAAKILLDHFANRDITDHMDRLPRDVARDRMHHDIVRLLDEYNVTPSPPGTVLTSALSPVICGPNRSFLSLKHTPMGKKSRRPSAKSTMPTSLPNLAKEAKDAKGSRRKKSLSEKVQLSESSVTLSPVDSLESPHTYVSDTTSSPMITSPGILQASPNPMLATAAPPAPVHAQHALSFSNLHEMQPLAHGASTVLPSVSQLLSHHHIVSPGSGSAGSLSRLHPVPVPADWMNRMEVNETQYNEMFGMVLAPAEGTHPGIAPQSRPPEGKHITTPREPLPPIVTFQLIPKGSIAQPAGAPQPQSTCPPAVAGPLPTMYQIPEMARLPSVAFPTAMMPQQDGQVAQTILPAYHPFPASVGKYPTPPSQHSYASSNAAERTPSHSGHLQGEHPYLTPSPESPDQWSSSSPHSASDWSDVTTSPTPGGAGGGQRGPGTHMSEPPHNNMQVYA

Consider `C=C(COC)C(=O)CC[C@H](OC(=O)c1cccnc1)c1ccc(OCCO)cc1`, for which the composite z-score in test [1] is -0.21; in [2] it was 0.43; in test [3], -0.133; in test [4] it was 1.2; in test [5] it was 0.144; in [6] it was 0.865. For the same compound, the composite z-score is 1.29 in test [7], 0.21 in test [9] and -0.0618 in test [10]. In addition, in [8], the z-score is -0.742 (inactive).
As for `[N-]=[N+]=NCc1ccccc1[C@@H]1OC(c2ccc(OCCCO)cc2)=N[C@]1(Cc1ccccc1N=[N+]=[N-])C(=O)O`, the composite z-score was 0.535 in [1]; 0.326 in test [2]; 0.294 in [3]; 1.14 in test [4]; 1.55 in test [5]; 1.89 in test [6]. Further, the composite z-score in [7] came to 1.3; in [9] it was 1.28; in [10] it was 0.455. Further, the z-score in test [8] was 1.22 (inactive).
With `CC1CC/C=C\[C@H]2OC34C=CCN(C(C)(C)C)C(=O)[C@H]3N(CCCO)C(=O)[C@@H]4C2C(=O)O1` (stereo not given in full), the composite z-score was 0.142 in [1]; -0.0052 in test [2]; -0.0063 in test [3]; 0.716 in test [4]; -0.858 in test [5]; 0.647 in [6]. In addition, the composite z-score in test [7] is 1.28; in test [9], 0.182; in test [10] it was -0.169. Moreover, the z-score in [8] is -0.281 (inactive).
Turning to `Cc1ccc(F)cc1S(=O)(=O)N[C@H]1CCN(Cc2ccc(OC(C)C)cc2)C1`, the composite z-score in test [1] is -0.347; in [2], 0.325; in [3] it was -0.201; in [4] it was -0.0293; in [5], -0.563; in [6] it was -0.0273. Besides, the composite z-score in test [7] is 0.629; in test [9], 0.101; in [10], -0.132. Moreover, the z-score in test [8] is -1.84 (inactive).
`NC(=O)NCC#Cc1ccc2c(c1)[C@]1(C(=O)N2)[C@H](c2ccc(OCCO)cc2)N2[C@H](c3ccccc3)[C@H](c3ccccc3)OC(=O)[C@H]2[C@@H]1C(=O)NC[C@H](O)c1ccccc1`: the composite z-score in [1] was -0.142; in test [2], -0.329; in test [3], -0.0586; in [4], 0.029; in test [5], 0.322; in test [6], 0.577. Further, the composite z-score in [7] was -0.164; in test [9], 0.103; in test [10], -0.134. Besides, the z-score in [8] was -0.0847 (inactive).
With `CC1CC/C=C\[C@H]2OC34C=CCN(Cc5ccccc5)C(=O)[C@H]3N(CCCCCCO)C(=O)[C@@H]4C2C(=O)O1` (stereo not given in full), the composite z-score in test [1] is 0.261; in [2], 0.96; in test [3], -0.116; in [4], -0.994; in test [5] it was -0.763; in [6], 1.91. Further, the figures for the composite z-score in test [7], in test [9] and in test [10] were 1.19, -0.696 and -0.226, respectively. The z-score in [8] was -0.1 (inactive).
Turning to `Cc1ccc(S[C@]2(C(=O)NCC(F)(F)F)CC(=O)N(Cc3ccccc3C(F)(F)F)[C@@H]2c2ccc(CO)cc2)cc1`, the composite z-score in [1] was 0.953; in test [2], -0.0728; in [3], -0.1; in [4], -0.0379; in [5], -1.14; in test [6] it was -0.401. Also, the composite z-score was 0.573 in [7], -0.606 in test [9] and -0.191 in test [10]. The z-score in test [8] was -1.82 (inactive).
As for `COCCOC(=O)N1C(=O)[C@@]2(c3cc(C#CCC(C(=O)OC)C(=O)OC)ccc31)[C@H](C(=O)Nc1nc3ccccc3s1)[C@H]1C(=O)O[C@H](c3ccccc3)[C@H](c3ccccc3)N1[C@@H]2c1ccc(OCCO)cc1`, the composite z-score was 0.357 in [1]; 0.773 in test [2]; 0.224 in test [3]; 0.81 in test [4]; 1.22 in test [5]; 0.166 in test [6]. In addition, the composite z-score in test [7] was 1.23; in [9], 0.853; in test [10], -0.0699. Also, the z-score in [8] was 4.17 (inactive).
For the compound `COC(=O)[C@@]1(Cc2ccc(F)cc2)[C@H]2c3cc(C(=O)N4CCCC4)n(Cc4cc(F)cc5c4OCOC5)c3C[C@H]2CN1C(=O)c1ccccc1`, the composite z-score is 0.653 in test [1]; -0.622 in test [2]; 0.13 in test [3]; 0.816 in test [4]; 1.75 in test [5]; 1.69 in [6]. The composite z-score in [7] worked out at 0.102; in test [9], 1.56; in [10], 0.0759. For the same compound, the z-score in [8] is 0.869 (inactive).
In the case of `CCCCN1CC=CC23O[C@@H]4/C=C\CCCOC(=O)C4[C@H]2C(=O)N(C(CO)C(C)C)[C@@H]3C1=O` (stereo not given in full), the composite z-score in [1] is -0.1; in [2], 0.0253; in [3] it was -0.101; in test [4], 0.728; in test [5] it was -0.185; in [6], -0.164. Moreover, the results for the composite z-score in test [7], in [9] and in test [10] were 1.47, -0.228 and -0.236, respectively. Also, the z-score in [8] is 0.723 (inactive).
Turning to `COC(=O)C(CC#Cc1ccc2c(c1)[C@]1(C(=O)N2)[C@H](C(=O)NC[C@H](O)c2ccccc2)[C@H]2C(=O)O[C@H](c3ccccc3)[C@H](c3ccccc3)N2[C@@H]1c1ccccc1OCCO)C(=O)OC`, the composite z-score in test [1] is -0.266; in [2], 0.423; in test [3], -0.0996; in [4] it was 0.558; in test [5], 1.08; in test [6] it was 1.27. The composite z-score in test [7] is 1.3; in test [9], 0.254; in test [10], 0.0749. Also, the z-score in test [8] is 0.0111 (inactive).
For `C=CCNC(=O)[C@H]1[C@@H]2C(=O)O[C@@H](c3ccccc3)[C@@H](c3ccccc3)N2[C@@H](c2ccc(OCCO)cc2)[C@]12C(=O)Nc1ccc(C#CC3(O)CCCCCC3)cc12`, the composite z-score in [1] is 0.604; in test [2], 0.648; in [3] it was -0.0065; in [4], 1.1; in test [5], 1.54; in [6], 1.43. Besides, the composite z-score amounted to 1.1 in test [7], 0.229 in test [9] and 0.306 in test [10]. Moreover, the z-score in [8] is -0.486 (inactive).
In the case of `COC(=O)[C@H](Cc1ccc(O)cc1)N[C@@H](/C=C/C1CC1)[C@H](O)Cc1ccccc1`, the composite z-score in [1] is -0.262; in test [2], 0.396; in [3] it was -0.187; in [4], 0.154; in test [5] it was 0.023; in [6], -0.721. Also, the composite z-score was -0.776 in test [7], -0.437 in test [9] and -0.0994 in test [10]. In addition, the z-score in test [8] is -0.269 (inactive).
In the case of `C=C(C)[C@@H]1CC=C(C(O)C2C=CC3C(=O)N(c4ccccc4)C(=O)C3N2Nc2ccc([N+](=O)[O-])cc2)CC1` (stereo not given in full), the composite z-score in test [1] is -0.308; in test [2], 0.356; in test [3], -0.0784; in test [4], 1.05; in test [5], 1.61; in test [6] it was 1.07. For the same compound, the composite z-score in test [7] worked out at 1.24; in test [9], 1.57; in test [10], 0.167. Further, the z-score in test [8] was -0.0111 (inactive).
As to `COc1ccc([Si](C)(C)[C@H]2[C@H](CC(=O)N3CCC[C@H]3CO)O[C@@]3(C(=O)N(Cc4ccc(N5CCCCC5=O)cc4)c4ccccc43)[C@@H]2C)cc1`, the composite z-score in test [1] was -0.35; in test [2] it was 0.227; in test [3], -0.0494; in [4], 0.671; in [5] it was 0.565; in test [6] it was 1.33. Moreover, the composite z-score in test [7] worked out at 1.12; in [9], 0.536; in test [10], 0.0373. The z-score in test [8] was -4.24 (inactive).
In the case of `C=CC[C@]1(C(=O)NCC(O)CO)COC(c2ccc(OCCCO)cc2)=N1` (stereo not given in full), the composite z-score in [1] was 1.3; in test [2] it was 1.29; in test [3] it was 0.0163; in test [4], -0.0216; in test [5] it was -0.888; in [6], 0.0498. Also, the results for the composite z-score in test [7], in [9] and in test [10] were 0.99, 0.0371 and -0.141, respectively. The z-score in test [8] is 1.14 (inactive).

The record behind these values is PubChem BioAssay.
